Assay results from PubChem BioAssay (EPA / NIEHS).
Inconclusive results are not listed. Activity calls are given as the source filed them. Rule for the calls, unless noted: active = hit-call score of the fitted dose curve at least 0.9, where 1 is the maximum; inactive = score below 0.9.

Columns and labels:
[1] = target: Peroxisome proliferator-activated receptor gamma (Homo sapiens) (UniProt P37231); assay: OT_PPARg_PPARgSRC1_0480: Odyssey Thera (OT) 8-hour Protein-Complementation Assay for Peroxisome Proliferator-activated Receptor Gamma / SRC-1 Co-activator (AID 2283387; active = hit-call score of the fitted dose curve at least 0.9, where 1 is the maximum)
Sequence of Peroxisome proliferator-activated receptor gamma (Homo sapiens) (P37231 whole entry, looked up, the tested form may be a part): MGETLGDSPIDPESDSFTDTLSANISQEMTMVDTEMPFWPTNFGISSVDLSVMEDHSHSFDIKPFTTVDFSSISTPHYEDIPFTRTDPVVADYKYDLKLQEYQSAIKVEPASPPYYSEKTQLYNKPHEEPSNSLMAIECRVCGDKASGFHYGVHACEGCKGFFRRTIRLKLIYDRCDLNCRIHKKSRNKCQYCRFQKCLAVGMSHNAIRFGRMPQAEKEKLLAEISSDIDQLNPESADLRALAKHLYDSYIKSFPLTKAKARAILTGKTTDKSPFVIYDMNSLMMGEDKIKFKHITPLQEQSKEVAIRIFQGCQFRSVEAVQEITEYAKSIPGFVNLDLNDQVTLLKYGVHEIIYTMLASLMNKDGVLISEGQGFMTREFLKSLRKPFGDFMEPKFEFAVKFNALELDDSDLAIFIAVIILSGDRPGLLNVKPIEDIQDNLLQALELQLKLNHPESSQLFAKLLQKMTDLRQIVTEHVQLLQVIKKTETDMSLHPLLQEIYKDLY
Outline: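 Protein-fragment complementation in HEK293T: Venus YFP halves (residues 1-158, 159-239, mutated to IFP1/IFP2) fused to PPARg/SRC-1. 8 h exposure; N/C ratio at 488 nm; DMSO negative control.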

[2] = target: Peroxisome proliferator-activated receptor gamma (Homo sapiens) (UniProt P37231); assay: OT_PPARg_PPARgSRC1_1440: Odyssey Thera (OT) 24-hour Protein-Complementation Assay for Peroxisome Proliferator-activated Receptor Gamma/ SRC-1 Co-activator (AID 2283388; active = hit-call score of the fitted dose curve at least 0.9, where 1 is the maximum)
Outline: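 HEK293T transiently transfected with PPARg/SRC-1 split-Venus YFP fusions 48 h before dosing, then treated 24 h at 37C. Fixed cells imaged; nuclear/cytoplasmic 488 nm fluorescence ratio, gain of signal versus DMSO.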

[3] = read-out: Tumor necrosis factor receptor superfamily member 6 (Homo sapiens) (UniProt P25445); assay: LTEA_HepaRG_FAS: Life Technologies and Expression Analysis (LTEA) Assay for Fas cell surface death receptor (FAS) using HepaRG (AID 2283447); conditions: mRNA level, 48 h; actives raise or lower the signal
Outline: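 Differentiated human HepaRG cells, pre-cultured 48 h, were exposed in duplicate for 48 h to 8-point half-log concentrations (top 100 uM, 0.5% DMSO) in serum-free induction medium; FAS mRNA measured by qRT-PCR, normalized to ACTB/GAPDH/POLR2A, bidirectional fit versus DMSO.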

[4] = read-out: Cyclin D2 (CCND2), CCND2 (gene 894); assay: LTEA_HepaRG_CCND2: Life Technologies and Expression Analysis (LTEA) Assay for Cyclin D2 (CCND2) using HepaRG (AID 2283449); conditions: mRNA level, 48 h; actives raise or lower the signal;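 note: CCND2 transcript measured by TaqMan qRT-PCR and normalised to three housekeeping genes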
Outline: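 Differentiated human HepaRG cells were exposed for 48 h in serum-free induction medium to eight half-log concentrations topping at 100 uM (0.5% DMSO vehicle). CCND2 mRNA was quantified by TaqMan qRT-PCR, normalised to ACTB, GAPDH and POLR2A, and fitted bidirectionally against DMSO.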

[5] = read-out: Cyclin Dependent Kinase Inhibitor 1A (CDKN1A), CDKN1A (gene 1026); assay: LTEA_HepaRG_CDKN1A: Life Technologies and Expression Analysis (LTEA) Assay for Cyclin Dependent Kinase Inhibitor 1A (CDKN1A) using HepaRG (AID 2283450); conditions: mRNA level, 48 h; actives raise or lower the signal
Outline: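 Differentiated HepaRG cells in serum-free induction medium, exposed 48 h in duplicate to eight half-log concentrations up to 100 uM in 0.5% DMSO. mRNA measured by TaqMan qRT-PCR, normalized to ACTB, GAPDH, POLR2A; bidirectional fit versus DMSO.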

[6] = read-out: catalase (CAT), CAT (gene 847); assay: LTEA_HepaRG_CAT: Life Technologies and Expression Analysis (LTEA) Assay for catalase (CAT) using HepaRG (AID 2283452); conditions: mRNA level, 48 h; actives raise or lower the signal;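 for AC50: TaqMan qRT-PCR signal normalized to ACTB GAPDH and POLR2A housekeeping genes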
Outline: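 Differentiated HepaRG cells in serum-free induction medium were dosed 48 h in duplicate, eight half-log concentrations from 100 uM in 0.5% DMSO. Transcript measured by TaqMan qRT-PCR, normalised to ACTB/GAPDH/POLR2A, fitted bidirectionally against DMSO.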

[7] = read-out: flavin-containing dimethylaniline monooxygenases 3 (FMO3), FMO3 (gene 2328); assay: LTEA_HepaRG_FMO3: Life Technologies and Expression Analysis (LTEA) Assay for flavin-containing dimethylaniline monooxygenases 3 (FMO3) using HepaRG (AID 2283453); conditions: mRNA level, 48 h; actives raise or lower the signal
Outline: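 Differentiated HepaRG cells in serum-free induction medium, exposed 48 h in duplicate to 8 half-log concentrations up to 100 uM in 0.5% DMSO. FMO3 mRNA by qRT-PCR, normalized to ACTB, GAPDH, POLR2A; bidirectional fit vs DMSO.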

[8] = read-out: Cytochrome P450 (CYP1A1), CYP1A1 (gene 1543); assay: LTEA_HepaRG_CYP1A1: Life Technologies and Expression Analysis (LTEA) Assay for Cytochrome P450 (CYP1A1) using HepaRG (AID 2283454); conditions: mRNA level, 48 h; actives raise or lower the signal
Outline: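 Differentiated human HepaRG cells, after 48 h plating, exposed in duplicate for 48 h in serum-free induction medium to 8 half-log concentrations up to 100 uM in 0.5% DMSO. CYP1A1 mRNA by qRT-PCR, normalized to ACTB/GAPDH/POLR2A; bidirectional fit versus DMSO.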

[9] = read-out: CFLAR gene, CFLAR (gene 8837); assay: LTEA_HepaRG_CFLAR: Life Technologies and Expression Analysis (LTEA) Assay for CFLAR gene using HepaRG (AID 2283455); conditions: mRNA level, 48 h; actives raise or lower the signal
Outline: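 HepaRG cells were plated for 48 h, switched to serum-free induction medium, then exposed in duplicate for 48 h to 8 concentrations (top 100 uM, half-log steps, 0.5% DMSO). CFLAR mRNA was measured by qRT-PCR, normalized to ACTB, GAPDH and POLR2A.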

[10] = target: Retinoic acid receptor RXR-alpha (Homo sapiens) (UniProt P19793); assay: OT_NURR1_NURR1RXRa_1440: Odyssey Thera (OT) 24-hour HEK293T Protein Complementation Assay for Nurr1/retinoid X receptor (RXR) (AID 2283386; active = hit-call score of the fitted dose curve at least 0.9, where 1 is the maximum)
Sequence of Retinoic acid receptor RXR-alpha (Homo sapiens) (P19793 whole entry, looked up, the tested form may be a part): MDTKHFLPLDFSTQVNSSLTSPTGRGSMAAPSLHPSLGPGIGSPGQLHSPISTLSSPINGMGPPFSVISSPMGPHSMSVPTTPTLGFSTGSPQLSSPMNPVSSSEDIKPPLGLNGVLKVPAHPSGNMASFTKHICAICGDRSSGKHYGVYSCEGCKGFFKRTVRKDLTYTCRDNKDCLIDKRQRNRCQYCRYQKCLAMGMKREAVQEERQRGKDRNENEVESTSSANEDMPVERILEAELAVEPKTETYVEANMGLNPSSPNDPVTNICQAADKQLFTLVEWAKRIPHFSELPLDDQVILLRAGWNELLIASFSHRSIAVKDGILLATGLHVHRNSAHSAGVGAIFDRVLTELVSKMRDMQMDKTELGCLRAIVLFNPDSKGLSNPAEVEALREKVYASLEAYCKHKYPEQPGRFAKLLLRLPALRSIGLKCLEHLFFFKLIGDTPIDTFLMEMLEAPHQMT
Outline: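 Interaction of Nurr1 with RXRα brings fused reporter fragments together in human HEK293T cells, restoring a functional reporter. Fluorescence intensity is measured 24 h after chemical treatment, and values are analysed in the positive direction against DMSO.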

[11] = CEETOX_H295R_OHPREG: CeeTox H295R High-throughput Steroidogenesis Assay for OH-Pregnenolone (OHPREG) (AID 2283434); conditions: actives raise or lower the signal
Outline: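 Human adrenal H295R cells were prestimulated 48 h with 10 uM forskolin, then exposed 48 h to chemical in 0.1% DMSO. Medium 17alpha-hydroxypregnenolone was quantified by HPLC-MS/MS after MTBE extraction; bidirectional fitting versus DMSO baseline.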

[12] = CEETOX_H295R_OHPROG: CeeTox H295R High-throughput Steroidogenesis Assay for OH-Progesterone (OHPROG) (AID 2283435); conditions: actives raise or lower the signal;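 note: 17alpha-hydroxyprogesterone secreted into medium measured by HPLC-MS/MS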
Outline: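 H295R, 10 uM forskolin prestim 48 h; cmpd in 0.1% DMSO 48 h; medium MTBE-extracted, HPLC-MS/MS for OH-progesterone; 7-pt std curve; bidirectional fit vs DMSO; MTT viability, chemicals diluted until viability >/=70%.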

[13] = CEETOX_H295R_CORTIC: CeeTox H295R High-throughput Steroidogenesis Assay for Corticosterone (CORTIC) (AID 2283437); conditions: actives raise or lower the signal;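 note: corticosterone secreted into medium quantified by mass spectrometry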
Outline: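 H295R cells were prestimulated 48 h with 10 uM forskolin, then exposed 48 h to test chemical in 0.1% DMSO. Medium corticosterone was MTBE-extracted and quantified by HPLC-MS/MS; bidirectional fit versus DMSO baseline.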

[14] = CEETOX_H295R_CORTISOL: CeeTox H295R High-throughput Steroidogenesis Assay for Cortisol (AID 2283438); conditions: actives raise or lower the signal;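 note: cortisol secreted into medium quantified by LC-MS/MS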
Outline: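 Forskolin 10 uM 48 h prestim → test cmpd in DMSO (0.1% final) 48 h → medium MTBE-extracted → LC-MS/MS cortisol vs 7-pt std curve. Gain/loss of signal fitted vs DMSO. MTT viability in same wells.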

[15] = CEETOX_H295R_DOC: CeeTox H295R High-throughput Steroidogenesis Assay for DOC (AID 2283439); conditions: actives raise or lower the signal
Outline: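 Readout: 11-deoxycorticosterone in culture medium by reverse-phase C18 HPLC with ESI+ tandem MS after MTBE extraction. Cells: H295R, forskolin-primed (10 uM, 48 h), chemical-treated 48 h; DMSO 0.1% final. Activity fitted bidirectionally versus DMSO.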

[16] = CEETOX_H295R_ESTRADIOL: CeeTox H295R High-throughput Steroidogenesis Assay for Estradiol (AID 2283440); conditions: actives raise or lower the signal;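 note: estradiol secreted into medium quantified by LC-MS/MS after dansyl derivatisation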
Outline: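 H295R cells pre-stimulated 48 h with 10 uM forskolin, then exposed 48 h to chemical in 0.1% DMSO. Medium estradiol quantified by MTBE extraction, dansyl derivatisation and HPLC-MS/MS; bidirectional fit versus DMSO; MTT viability required >/=70%.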

[17] = CEETOX_H295R_ESTRONE: CeeTox H295R High-throughput Steroidogenesis Assay for Estrone (AID 2283441); conditions: actives raise or lower the signal;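 note: estrone secreted into medium measured by LC-MS/MS after dansyl derivatization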
Outline: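 H295R cells prestimulated 48 h with 10 uM forskolin, then exposed 48 h to chemicals in 0.1% DMSO final; estrone in medium extracted with MTBE, dansyl-derivatized, quantified by HPLC-MS/MS; bidirectional fitting versus DMSO, viability by MTT.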

[18] = CEETOX_H295R_PROG: CeeTox H295R High-throughput Steroidogenesis Assay for Progesterone (PROG) (AID 2283442); conditions: actives raise or lower the signal;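 note: human H295R adrenal cells primed with 10 µM forskolin before dosing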
Outline: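 H295R adrenal cells prestimulated 48 h with 10 uM forskolin, then exposed 48 h to test chemical in 0.1% DMSO. Progesterone in medium quantified by HPLC-MS/MS after MTBE extraction; viability checked by MTT in same wells.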

Measured: AC50

CC(C)(c1ccccc1)c1ccc(O)c(C(C)(C)c2ccccc2)c1
inactive: [1] | [2] | [3] | [4] | [5] | [9]
active: [6] 60.7 µM | [7] 78.2 µM | [8] 35.8 µM

C=CC(=O)OCCCCCC(C)C
active: [8] 50 µM
inactive: [1] | [2] | [3] | [4] | [5] | [6] | [7] | [9]

CC(=O)[O][Hg][c]1ccccc1
inactive: [1] | [2] | [8]
active: [10] 0.266 µM | [5] 0.174 µM | [6] 13.3 µM | [7] 16.9 µM | [9] 16.8 µM

O=C(Nc1ccc2[nH]ccc2c1)c1cc2cc(F)ccc2n1Cc1cccc(F)c1
active: [11] 1.11 µM | [12] 0.124 µM | [14] 4.26 µM | [15] 0.522 µM | [18] 4.84 µM | [6] 25.1 µM | [7] 26.3 µM | [8] 91.7 µM
inactive: [1] | [2] | [13] | [16] | [17] | [3] | [5] | [9]

C[C@H]1CCCC(=O)CCC/C=C/c2cc(O)cc(O)c2C(=O)O1
inactive: [1] | [2]

NNC(=S)NN
inactive: [10] | [1] | [2] | [16] | [17]
active: [11] 50 µM | [12] 50 µM | [18] 50 µM

[O-][Cl+2]([O-])O
inactive: [1] | [2]

CCCCOCCOC(C)=O
inactive: [1] | [2]

CC(C)C1CCC(Cc2ccc(Cl)cc2)C1(O)Cn1cncn1 (stereo not drawn)
inactive: [1] | [2]
